Results reported in PubChem BioAssay AID2291 (The Scripps Research Institute Molecular Screening Center, 2010).
The whole screen tested about 16,000 compounds, of which about 75 (0.5%) were called active. The sample holds actives, similar compounds and a random draw of the others, so the mix is not that of the screen. Unmarked numbers belong to inactive results. Cut-off read from the data, not from the text of the source: active = inhibition above about 30%; inactive = the rest.

What follows are molecules tested against Protein phosphatase methylesterase 1 (Homo sapiens) (UniProt Q9Y570) (assay: inhibitors of human PME-1 in Maybridge library (AID 2291)). Settings: recombinant PME-1, FP-Rh probe fluorescence polarization; at 9 µM; active compounds read high.
Sequence of Protein phosphatase methylesterase 1 (Homo sapiens) (Q9Y570 whole entry, looked up): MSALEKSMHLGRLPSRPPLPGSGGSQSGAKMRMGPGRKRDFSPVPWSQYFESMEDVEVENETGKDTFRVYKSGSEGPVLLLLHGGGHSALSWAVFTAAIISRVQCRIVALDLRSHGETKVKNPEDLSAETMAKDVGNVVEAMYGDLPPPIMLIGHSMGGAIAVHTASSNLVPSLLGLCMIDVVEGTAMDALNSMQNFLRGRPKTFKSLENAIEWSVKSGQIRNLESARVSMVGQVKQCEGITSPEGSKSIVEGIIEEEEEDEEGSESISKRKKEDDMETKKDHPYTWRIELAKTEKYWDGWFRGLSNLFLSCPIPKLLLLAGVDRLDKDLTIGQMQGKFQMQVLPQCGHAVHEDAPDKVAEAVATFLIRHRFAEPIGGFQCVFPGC

| Structure (SMILES) | inhibition |
| --- | --- |
| O=C(Oc1ccccc1N1CCCCC1)c1sc2ccccc2c1Cl | -0.751% |
| C/C(=N\NC(N)=S)c1csc(-c2ccccc2)n1 | 4.41% |
| O=C(Nc1ccccc1)N1CCN(c2ncnc3sccc23)CC1 | 1.02% |
| O=c1[nH]/c(=C/c2ccc(OC(F)(F)F)cc2)c(=O)[nH]/c1=C/c1ccc(OC(F)(F)F)cc1 | -0.938% |
| Nc1ccccc1SCc1cc([N+](=O)[O-])cc2c1OCOC2 | 5.44% |
| O=C(O)C1CC2CC1CCC2O (stereo unspecified) | 4.17% |
| COc1ccc(-c2csc(-c3cc(C)on3)n2)cc1 | 9.36% |
| C/C(=N\NC(N)=S)c1cc2cc(Cl)ccc2o1 | -1.43% |
| COC(=O)c1sc(SC)c(-c2ccn[nH]2)c1C | 2.07% |
| CC(=O)N1CCc2cc(NC(=S)Nc3ccccc3Cl)ccc21 | -0.615% |
| OC(COc1ccc(F)cc1)(c1ccccc1)c1ccccc1 | 2.52% |
| O=[N+]([O-])c1ccc(N2CCC2)cc1 | 0.196% |
| CCOC(=O)/C(=N/Nc1ccccc1)C(C)=N | 1.95% |
| Fc1ccc(COc2ccc(-c3nnco3)cc2)cc1 | 4.75% |
| COCn1nnc2ccccc21 | 0.294% |
| O=C(NNc1ccccc1C(F)(F)F)NS(=O)(=O)c1ccc(Cl)cc1 | 5.25% |
| O=C1C(Cl)=C(Oc2cc(Cl)c(Cl)cc2Cl)C(=O)c2ccccc21 | 33.4% (active) |
| NNC(=O)c1cc2ccccc2s1 | 7.18% |
| CCOC(=O)C(O)(NC(=O)Nc1ccccc1)C(F)(F)F (stereo unspecified) | 6.03% |
| COc1ccccc1NC(=O)c1ccc(C#Cc2ccccc2)o1 | -10.2% |
| N#C/C(=C\N1CCc2ccccc21)S(=O)(=O)c1ccc(C(F)(F)F)cn1 | 2.09% |
| Cn1cc(Br)c(-c2cccc(NC(=O)c3ccccc3Cl)c2)n1 | 5.94% |

| Structure (SMILES) | inhibition |
| --- | --- |
| CCOC(=O)c1c(C)nn(-c2ncccc2NC(=O)Nc2cccc(Cl)c2Cl)c1C | 37.4% (active) |
| CCCCc1ccc(-n2c(-c3ccc(F)cc3)coc2=O)cc1 | 2.07% |
| CCCCCCCCc1ccc(C(=O)O)cc1 | 1.13% |
| O=C(O)/C=C/C(=O)Nc1ccc(NC(=O)c2ccccc2O)cc1 | -5.93% |
| CCOC(=O)c1cnc2c(S(=O)(=O)C(C)C)csc2c1Sc1cccc(Cl)c1 | 3.84% |
| Cc1cccc(Cl)c1NC(=S)NCCNC(=O)OC(C)(C)C | -2.72% |
| COC(=O)c1cc(OC)c(OC)cc1NC(=O)CSc1ccc(Cl)cc1 | 5.14% |
| O=C(O)c1nccnc1C(=O)O | 5.09% |
| COc1c(Br)cc(C#N)cc1Br | 7.88% |
| Cc1nnc(Sc2ccc([N+](=O)[O-])c(Sc3nnc(C)s3)n2)s1 | 5.33% |
| O=C1c2cc(S(=O)(=O)Oc3ccccc3)ccc2-c2ccc(S(=O)(=O)Oc3ccccc3)cc21 | 5.56% |
| CCOC(=O)/C(C#N)=C/N/S(C)=N/N=C/c1ccc(N(C)C)cc1 (stereo unspecified) | 4.21% |
| O=S(=O)(c1ccccc1)c1cc(C(F)(F)F)cc(C(F)(F)F)c1 | -0.142% |
| O=S(=O)(Nc1ccc2[nH]ccc2c1)c1cccs1 | 3.17% |
| COc1ccc(COCC(O)CN2CCC(C(N)=O)CC2)cc1 (stereo unspecified) | 1.38% |
| Cn1/c(=N\N=C2CCCCC2)sc2ccccc21 | 24.3% |
| Nc1nc(C23CC4CC(CC(C4)C2)C3)cs1 | 8.45% |
| FC(F)(F)c1cccc(-n2c(-c3ccncc3)n[nH]c2=S)c1 | -4.3% |
| Oc1ccccc1C=Nc1ccc(F)cc1 | -4.6% |
| N#Cc1c(C(F)(F)F)cc(-c2cccs2)nc1N1CCCCC1 | -3.16% |
| O=C1CSC(=S)N1c1ccc(N2CCCCCC2)c(N2C(=O)CSC2=S)c1 | -4.27% |
| CSc1ccc(C(F)(F)F)cc1C(=O)/C=C/N(C)C | -0.344% |

| Structure (SMILES) | inhibition |
| --- | --- |
| CN1CCCCC(C2=C(Cl)C(=O)CCC2)C1=O (stereo unspecified) | 3.98% |
| Cc1cc(C)n(/N=c2\sc(-c3ccccc3)cn2C2CC3C=CC2C3)c(=O)c1C#N (stereo unspecified) | 1.38% |
| CC(=O)Nc1cccc(-n2nnc(SCC(=O)c3cc(-c4ccccc4)no3)n2)c1 | -46.5% |
| COc1ccc(CCNCC(O)Cn2ccc3ccccc32)cc1OC (stereo unspecified) | -0.35% |
| OC(COc1ccc(Cl)c(Cl)c1)CN1CCC(Nc2nccc(C(F)(F)F)n2)CC1 (stereo unspecified) | -0.258% |
| COC(=O)c1ccccc1NC(=O)c1ccc(Oc2cc(Cl)cc(Cl)c2)o1 | -2.65% |
| N#Cc1c(N)nc2c3c1NC(O)(c1ccccc1)C(C#N)C3c1cc(Cl)ccc1O2 (stereo unspecified) | -25.9% |
| O=C1CC(c2ccccc2)C(=O)N1Cc1cccs1 (stereo unspecified) | -0.212% |
| O=C(c1cc(-c2cccs2)on1)N1CCCCC1 | -4.77% |
| Cc1nc(C)c(-c2ccnc(-c3ccc(Cl)cc3)n2)s1 | 4.12% |
| NC(=O)c1ccc(-c2csnn2)cc1 | 4.57% |
| NNC(=O)CSc1nnc(-c2ccccc2)n1-c1ccccc1 | 3.4% |
| Cc1cc2c(cn1)C(=O)c1ccccc1-2 | 4.96% |
| OC1(C#Cc2ccccc2)CCN(Cc2ccccc2)CC1 | 4.15% |
| N#C/C(=C\c1ccsc1Sc1ccc(Cl)cc1)S(=O)(=O)c1ccc(Cl)cc1 | -9.13% |
| O=C(/C(=N\N=C\c1ccc2c(c1)OCO2)c1ccccc1)c1ccccc1 | 4.75% |
| COC(=O)c1sccc1Oc1ccc(Cl)cc1[N+](=O)[O-] | 2.05% |
| CCOC(=O)C1=C(C)NC(=O)NC1c1ccc(-c2cccc([N+](=O)[O-])c2)o1 (stereo unspecified) | -24.2% |
| N#CCSc1ccc2ccccc2c1 | 3.36% |
| COc1cccc(/C=N/NC(=S)Nc2cc(C(F)(F)F)cc(C(F)(F)F)c2)c1O | 5.97% |
| FC(F)(F)c1ccc(Cl)c(NC(=S)NN=C2CCCCCC2)c1 | 0.88% |
| Cc1ccc(S(=O)(=O)NC(=O)NCCSCc2ccco2)cc1 | 5.18% |
